Experimental findings from PMC7862700, “An all-to-all approach to the identification of sequence-specific readers for epigenetic DNA modifications on cytosine” are described below.

Test in all cases: DAPPL (digital affinity profiling via proximity ligation, sequencing); 10 mM Tris-HCl pH 7.5, 50 mM NaCl, 1 mM DTT, 4% glycerol, room temperature, 30 min; GST-TFs on glutathione beads, 16-mer random dsDNA library, 0.1% formaldehyde crosslink after washing; high values mean tight binding
The target in assay [1] is T1, FEV (Homo sapiens, UniProt Q99581 1-238).
T1 sequence: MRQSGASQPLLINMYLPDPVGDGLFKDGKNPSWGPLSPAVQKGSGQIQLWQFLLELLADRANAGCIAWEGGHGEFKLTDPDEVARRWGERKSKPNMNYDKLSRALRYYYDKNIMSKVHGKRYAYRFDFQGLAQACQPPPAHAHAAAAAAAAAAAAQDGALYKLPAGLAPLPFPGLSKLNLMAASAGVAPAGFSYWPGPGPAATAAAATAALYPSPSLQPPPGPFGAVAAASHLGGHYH
To be noted: protein: recombinant; tags: N-terminal GST; dsDNA, one strand shown. Summed up:
(§1)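 Human transcription factors were made in yeast as GST fusions, captured on glutathione beads and barcoded with DNA. With a tag-only sample included, the pool was incubated with 200 nmole of a random double-stranded 16-mer DNA library in Tris/NaCl/DTT/glycerol buffer at room temperature for 30 min, then crosslinked with 0.1% formaldehyde after washing, ligated by proximity, amplified and sequenced. For binding signal, each hexamer's read frequency for a factor is divided by its frequency for the tag-only sample.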

Assay [2] addresses ETV5 (Homo sapiens, UniProt P41161 1-510). To be noted: protein: recombinant; tags: N-terminal GST; dsDNA, one strand shown. Summed up: as §1
The target in assay [3] is HSF1 (Homo sapiens, UniProt Q00613 1-529). To be noted: protein: recombinant; tags: N-terminal GST; chain copies: 3; dsDNA, one strand shown. In a few lines:
as §1

Assay [4] concerns the target T2, SPIC (Homo sapiens, UniProt Q8N5J4 1-248).
T2 sequence: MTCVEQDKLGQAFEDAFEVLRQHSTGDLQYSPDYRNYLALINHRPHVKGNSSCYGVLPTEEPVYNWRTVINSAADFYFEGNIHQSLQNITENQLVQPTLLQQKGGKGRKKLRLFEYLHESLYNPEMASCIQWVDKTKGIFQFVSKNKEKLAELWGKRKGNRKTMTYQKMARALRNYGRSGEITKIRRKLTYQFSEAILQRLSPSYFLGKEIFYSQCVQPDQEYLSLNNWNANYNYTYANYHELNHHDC
The conditions noted are these: protein: recombinant; tags: N-terminal GST; dsDNA, one strand shown. Summed up: as §1

Assay [5] has as its target ELF4 (Homo sapiens, UniProt Q99607 1-663). To be noted: protein: recombinant; tags: N-terminal GST; dsDNA, one strand shown. In a few lines: as §1
Assay [6] has as its target T3, ELK4 (Homo sapiens, UniProt P28324-2 1-405).
T3 sequence: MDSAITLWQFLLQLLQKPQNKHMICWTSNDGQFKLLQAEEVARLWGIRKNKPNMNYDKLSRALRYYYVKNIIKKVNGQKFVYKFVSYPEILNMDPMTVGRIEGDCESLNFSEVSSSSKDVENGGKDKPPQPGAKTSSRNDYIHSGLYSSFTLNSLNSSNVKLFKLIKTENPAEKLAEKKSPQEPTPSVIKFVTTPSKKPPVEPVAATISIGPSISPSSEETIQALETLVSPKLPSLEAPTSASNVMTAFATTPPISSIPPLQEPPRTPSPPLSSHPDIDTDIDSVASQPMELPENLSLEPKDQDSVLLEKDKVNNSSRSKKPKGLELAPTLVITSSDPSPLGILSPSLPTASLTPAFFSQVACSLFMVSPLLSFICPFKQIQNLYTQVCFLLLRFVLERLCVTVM
To be noted: protein: recombinant; tags: N-terminal GST; dsDNA, one strand shown. Summed up: as §1

Assay [7] concerns the target T4, ETV2 (Homo sapiens, UniProt O00321 1-342).
T4 sequence: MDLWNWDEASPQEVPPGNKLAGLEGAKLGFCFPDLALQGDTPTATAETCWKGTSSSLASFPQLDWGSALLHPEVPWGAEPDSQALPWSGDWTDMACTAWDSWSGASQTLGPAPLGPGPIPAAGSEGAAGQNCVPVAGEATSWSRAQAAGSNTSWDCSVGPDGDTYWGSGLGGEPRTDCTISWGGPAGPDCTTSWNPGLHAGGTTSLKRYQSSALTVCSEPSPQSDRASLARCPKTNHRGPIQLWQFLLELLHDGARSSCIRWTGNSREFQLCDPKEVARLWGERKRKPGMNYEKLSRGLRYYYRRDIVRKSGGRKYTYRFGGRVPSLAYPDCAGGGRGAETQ
To be noted: protein: recombinant; tags: N-terminal GST; dsDNA, one strand shown. In a few lines: as §1

The target in assay [8] is T5, ELF3 (Homo sapiens, UniProt P78545 1-371).
T5 sequence: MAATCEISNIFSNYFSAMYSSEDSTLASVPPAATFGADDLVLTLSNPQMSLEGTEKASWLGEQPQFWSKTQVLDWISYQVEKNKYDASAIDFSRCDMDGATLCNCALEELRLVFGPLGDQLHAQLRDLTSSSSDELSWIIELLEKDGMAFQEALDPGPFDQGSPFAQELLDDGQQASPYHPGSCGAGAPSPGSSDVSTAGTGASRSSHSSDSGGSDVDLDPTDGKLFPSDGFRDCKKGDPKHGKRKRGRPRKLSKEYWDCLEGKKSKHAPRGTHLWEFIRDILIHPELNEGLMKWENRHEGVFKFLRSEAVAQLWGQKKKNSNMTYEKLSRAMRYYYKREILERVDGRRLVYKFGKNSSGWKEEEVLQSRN
The conditions noted are these: protein: recombinant; tags: N-terminal GST; dsDNA, one strand shown. In a few lines:
as §1

For assay [9], the target named is CRX (Homo sapiens, UniProt O43186 1-299). The conditions noted are these: protein: recombinant; tags: N-terminal GST; dsDNA, one strand shown. Summed up: as §1
CRX, sequence (O43186 whole entry): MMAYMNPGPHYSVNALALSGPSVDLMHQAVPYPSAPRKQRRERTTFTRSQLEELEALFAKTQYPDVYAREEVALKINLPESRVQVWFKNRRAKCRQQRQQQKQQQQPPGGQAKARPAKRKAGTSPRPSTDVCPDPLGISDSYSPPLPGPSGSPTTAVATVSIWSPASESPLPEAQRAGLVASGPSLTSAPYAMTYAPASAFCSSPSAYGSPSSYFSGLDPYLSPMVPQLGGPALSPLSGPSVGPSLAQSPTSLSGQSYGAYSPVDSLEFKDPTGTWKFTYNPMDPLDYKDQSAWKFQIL
Assay [10] addresses ETV1 (Homo sapiens, UniProt P50549 1-477). The conditions noted are these: protein: recombinant; tags: N-terminal GST; dsDNA, one strand shown. In a few lines:
as §1

Assay [11] concerns the target T6, ERF (Homo sapiens, UniProt P50548 1-548).
T6 sequence: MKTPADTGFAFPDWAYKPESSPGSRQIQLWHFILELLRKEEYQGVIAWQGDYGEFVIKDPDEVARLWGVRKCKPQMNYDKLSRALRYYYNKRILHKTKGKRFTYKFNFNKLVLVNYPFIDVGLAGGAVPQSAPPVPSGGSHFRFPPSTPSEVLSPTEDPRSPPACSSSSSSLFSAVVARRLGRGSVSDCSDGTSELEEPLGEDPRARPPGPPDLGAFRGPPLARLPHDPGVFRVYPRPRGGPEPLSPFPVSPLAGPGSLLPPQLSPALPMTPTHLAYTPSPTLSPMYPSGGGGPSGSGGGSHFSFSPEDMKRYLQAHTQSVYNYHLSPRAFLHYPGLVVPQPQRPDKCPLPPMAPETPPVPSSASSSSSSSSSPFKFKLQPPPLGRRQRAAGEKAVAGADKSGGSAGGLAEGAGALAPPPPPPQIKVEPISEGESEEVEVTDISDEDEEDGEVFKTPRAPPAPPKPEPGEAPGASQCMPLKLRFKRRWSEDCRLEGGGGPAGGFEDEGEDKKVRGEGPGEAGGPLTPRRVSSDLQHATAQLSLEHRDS
To be noted: protein: recombinant; tags: N-terminal GST; dsDNA, one strand shown. Summed up: as §1

Assay [12] has as its target T7, ETV3L (Homo sapiens, UniProt Q6ZN32 1-361).
T7 sequence: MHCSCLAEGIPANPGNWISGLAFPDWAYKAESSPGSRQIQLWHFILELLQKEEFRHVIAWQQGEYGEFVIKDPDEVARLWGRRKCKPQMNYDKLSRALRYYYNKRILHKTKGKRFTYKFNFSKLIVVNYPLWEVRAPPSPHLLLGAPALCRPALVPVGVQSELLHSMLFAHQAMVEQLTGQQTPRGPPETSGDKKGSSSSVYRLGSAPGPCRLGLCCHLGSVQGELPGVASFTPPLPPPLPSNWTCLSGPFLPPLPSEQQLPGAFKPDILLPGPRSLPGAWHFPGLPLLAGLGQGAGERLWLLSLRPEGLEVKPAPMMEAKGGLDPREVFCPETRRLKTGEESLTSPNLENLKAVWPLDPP
To be noted: protein: recombinant; tags: N-terminal GST; dsDNA, one strand shown. Summed up:
as §1

The target in assay [13] is T8, ETS2 (Homo sapiens, UniProt P15036 1-469).
T8 sequence: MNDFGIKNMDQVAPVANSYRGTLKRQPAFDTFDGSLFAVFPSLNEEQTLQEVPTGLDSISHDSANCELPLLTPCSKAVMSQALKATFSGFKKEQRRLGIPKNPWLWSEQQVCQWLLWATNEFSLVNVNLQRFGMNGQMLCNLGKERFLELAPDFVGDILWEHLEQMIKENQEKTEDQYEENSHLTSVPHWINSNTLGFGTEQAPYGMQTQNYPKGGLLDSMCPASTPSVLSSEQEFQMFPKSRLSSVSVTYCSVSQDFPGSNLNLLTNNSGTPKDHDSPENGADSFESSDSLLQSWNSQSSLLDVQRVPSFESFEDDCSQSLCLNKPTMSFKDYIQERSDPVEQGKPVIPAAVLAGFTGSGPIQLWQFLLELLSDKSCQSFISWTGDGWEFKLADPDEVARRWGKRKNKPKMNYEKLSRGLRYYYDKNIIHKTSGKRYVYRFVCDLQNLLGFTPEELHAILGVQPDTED
To be noted: protein: recombinant; tags: N-terminal GST; dsDNA, one strand shown. Summed up: as §1

The target in assay [14] is T9, SPDEF (Homo sapiens, UniProt O95238 1-335).
T9 sequence: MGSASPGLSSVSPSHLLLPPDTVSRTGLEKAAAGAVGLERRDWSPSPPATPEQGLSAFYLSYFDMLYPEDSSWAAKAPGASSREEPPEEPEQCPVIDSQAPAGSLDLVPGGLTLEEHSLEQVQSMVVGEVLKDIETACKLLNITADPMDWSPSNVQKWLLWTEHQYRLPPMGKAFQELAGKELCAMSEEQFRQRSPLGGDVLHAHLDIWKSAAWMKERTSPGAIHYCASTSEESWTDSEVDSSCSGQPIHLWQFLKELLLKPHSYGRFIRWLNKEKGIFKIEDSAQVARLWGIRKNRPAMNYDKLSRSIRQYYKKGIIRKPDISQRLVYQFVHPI
The conditions noted are these: protein: recombinant; tags: N-terminal GST; dsDNA, one strand shown. Summed up: as §1

Assay [15] deals with T10, ETV7 (Homo sapiens, UniProt Q9Y603 1-341).
T10 sequence: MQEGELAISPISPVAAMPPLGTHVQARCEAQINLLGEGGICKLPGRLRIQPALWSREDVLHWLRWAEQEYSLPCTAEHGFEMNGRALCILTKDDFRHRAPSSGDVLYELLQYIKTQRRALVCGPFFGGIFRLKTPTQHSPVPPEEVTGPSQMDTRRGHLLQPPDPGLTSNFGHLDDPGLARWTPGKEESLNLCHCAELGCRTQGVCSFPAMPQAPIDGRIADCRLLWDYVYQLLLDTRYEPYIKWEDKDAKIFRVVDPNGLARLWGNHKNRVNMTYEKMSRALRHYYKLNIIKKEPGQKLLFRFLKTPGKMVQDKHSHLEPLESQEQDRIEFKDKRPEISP
To be noted: protein: recombinant; tags: N-terminal GST; dsDNA, one strand shown. Summed up: as §1

Assay [16] addresses T11, ELF5 (Homo sapiens, UniProt Q9UKW6-2 1-255).
T11 sequence: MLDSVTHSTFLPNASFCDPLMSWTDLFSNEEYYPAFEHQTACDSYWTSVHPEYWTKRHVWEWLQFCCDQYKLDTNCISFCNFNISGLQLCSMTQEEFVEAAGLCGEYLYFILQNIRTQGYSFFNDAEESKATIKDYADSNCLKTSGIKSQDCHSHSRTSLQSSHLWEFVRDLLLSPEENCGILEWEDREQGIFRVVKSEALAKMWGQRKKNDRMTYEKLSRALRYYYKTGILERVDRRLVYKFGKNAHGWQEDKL
The conditions noted are these: protein: recombinant; tags: N-terminal GST; dsDNA, one strand shown. Summed up: as §1

Assay [17] has as its target T12, ETV3 (Homo sapiens, UniProt P41162-2 1-143).
T12 sequence: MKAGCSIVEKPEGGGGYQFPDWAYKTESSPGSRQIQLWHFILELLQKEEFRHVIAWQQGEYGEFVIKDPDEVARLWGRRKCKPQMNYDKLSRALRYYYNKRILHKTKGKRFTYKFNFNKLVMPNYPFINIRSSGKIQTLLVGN
To be noted: protein: recombinant; tags: N-terminal GST; dsDNA, one strand shown. In a few lines: as §1

For assay [18], the target named is ETV6 (Homo sapiens, UniProt P41212 1-452). To be noted: protein: recombinant; tags: N-terminal GST; dsDNA, one strand shown. Summed up: as §1
ETV6, sequence (P41212 whole entry): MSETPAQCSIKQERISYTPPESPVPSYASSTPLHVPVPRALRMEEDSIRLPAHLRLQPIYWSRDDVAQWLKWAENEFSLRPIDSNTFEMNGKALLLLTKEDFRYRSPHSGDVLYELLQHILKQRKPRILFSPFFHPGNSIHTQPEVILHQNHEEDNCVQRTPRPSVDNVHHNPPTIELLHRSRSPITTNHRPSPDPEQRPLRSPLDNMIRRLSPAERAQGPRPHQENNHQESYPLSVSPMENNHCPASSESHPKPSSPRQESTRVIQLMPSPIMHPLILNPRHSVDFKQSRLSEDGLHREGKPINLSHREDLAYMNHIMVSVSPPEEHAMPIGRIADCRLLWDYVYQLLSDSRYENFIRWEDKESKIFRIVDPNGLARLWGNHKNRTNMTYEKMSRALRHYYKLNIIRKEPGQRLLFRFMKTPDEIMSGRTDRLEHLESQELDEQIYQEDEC

ETV5, sequence (P41161 whole entry): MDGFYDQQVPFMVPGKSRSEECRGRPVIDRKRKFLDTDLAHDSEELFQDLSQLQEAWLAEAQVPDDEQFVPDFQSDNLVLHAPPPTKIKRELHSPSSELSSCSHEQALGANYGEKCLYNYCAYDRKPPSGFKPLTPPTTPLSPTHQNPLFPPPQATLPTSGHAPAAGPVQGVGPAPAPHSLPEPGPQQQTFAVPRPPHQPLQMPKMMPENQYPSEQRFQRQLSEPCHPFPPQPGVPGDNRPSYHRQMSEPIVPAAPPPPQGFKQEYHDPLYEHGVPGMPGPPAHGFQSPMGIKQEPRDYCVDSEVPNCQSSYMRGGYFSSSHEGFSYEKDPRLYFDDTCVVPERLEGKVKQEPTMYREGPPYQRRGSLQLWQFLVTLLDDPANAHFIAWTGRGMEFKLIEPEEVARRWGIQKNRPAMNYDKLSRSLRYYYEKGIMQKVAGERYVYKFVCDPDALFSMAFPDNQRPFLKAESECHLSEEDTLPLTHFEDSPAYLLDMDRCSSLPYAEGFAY
HSF1, sequence (Q00613 whole entry): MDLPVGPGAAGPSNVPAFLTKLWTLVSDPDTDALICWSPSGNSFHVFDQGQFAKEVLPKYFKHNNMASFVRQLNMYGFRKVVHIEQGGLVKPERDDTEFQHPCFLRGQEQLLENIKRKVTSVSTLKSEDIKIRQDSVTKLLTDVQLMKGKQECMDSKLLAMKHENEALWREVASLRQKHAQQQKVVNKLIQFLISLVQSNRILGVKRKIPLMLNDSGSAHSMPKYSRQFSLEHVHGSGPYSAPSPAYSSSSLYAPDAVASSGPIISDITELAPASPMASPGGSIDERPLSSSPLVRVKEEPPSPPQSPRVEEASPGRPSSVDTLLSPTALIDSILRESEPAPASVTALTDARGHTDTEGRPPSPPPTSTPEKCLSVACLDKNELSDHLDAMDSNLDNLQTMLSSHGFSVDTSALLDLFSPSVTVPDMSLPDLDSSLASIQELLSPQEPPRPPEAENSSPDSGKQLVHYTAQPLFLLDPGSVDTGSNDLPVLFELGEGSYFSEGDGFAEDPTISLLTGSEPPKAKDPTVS
ELF4, sequence (Q99607 whole entry): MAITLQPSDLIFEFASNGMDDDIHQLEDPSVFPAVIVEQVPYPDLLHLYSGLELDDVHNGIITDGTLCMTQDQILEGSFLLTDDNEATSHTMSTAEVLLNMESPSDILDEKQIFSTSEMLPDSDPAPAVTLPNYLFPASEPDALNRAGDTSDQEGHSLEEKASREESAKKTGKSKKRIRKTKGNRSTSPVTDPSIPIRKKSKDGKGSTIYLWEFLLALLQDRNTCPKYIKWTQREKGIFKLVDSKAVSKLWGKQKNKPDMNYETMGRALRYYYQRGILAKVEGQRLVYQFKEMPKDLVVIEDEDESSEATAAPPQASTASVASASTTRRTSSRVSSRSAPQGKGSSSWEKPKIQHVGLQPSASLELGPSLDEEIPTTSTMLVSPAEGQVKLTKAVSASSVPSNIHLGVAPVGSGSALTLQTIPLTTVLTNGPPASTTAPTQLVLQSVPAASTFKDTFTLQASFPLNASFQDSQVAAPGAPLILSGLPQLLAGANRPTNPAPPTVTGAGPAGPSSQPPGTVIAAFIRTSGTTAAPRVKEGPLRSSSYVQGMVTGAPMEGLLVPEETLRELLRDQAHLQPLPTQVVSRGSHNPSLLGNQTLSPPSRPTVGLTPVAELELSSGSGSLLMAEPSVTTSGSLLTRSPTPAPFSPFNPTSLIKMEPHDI
ETV1, sequence (P50549 whole entry): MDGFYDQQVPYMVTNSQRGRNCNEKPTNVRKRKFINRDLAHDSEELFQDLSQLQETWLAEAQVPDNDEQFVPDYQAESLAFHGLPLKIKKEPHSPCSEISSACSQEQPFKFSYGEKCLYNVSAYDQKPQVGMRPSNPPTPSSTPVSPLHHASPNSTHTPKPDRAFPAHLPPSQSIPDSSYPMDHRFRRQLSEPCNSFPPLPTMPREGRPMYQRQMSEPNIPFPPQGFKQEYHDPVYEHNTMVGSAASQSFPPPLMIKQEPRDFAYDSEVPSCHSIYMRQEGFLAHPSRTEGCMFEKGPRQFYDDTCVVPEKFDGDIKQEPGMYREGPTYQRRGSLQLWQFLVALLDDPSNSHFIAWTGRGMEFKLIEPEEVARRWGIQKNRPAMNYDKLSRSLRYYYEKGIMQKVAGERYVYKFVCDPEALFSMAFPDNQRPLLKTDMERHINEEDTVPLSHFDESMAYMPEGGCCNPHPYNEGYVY

In the case of TTTTAC, the binding signal was 1.37 fold enrichment (6-mer frequency, TF over GST control) in assay [1]; 1.36 fold enrichment (6-mer frequency, TF over GST control) in [2]; 1.37 fold enrichment (6-mer frequency, TF over GST control) in [3]; 1.4 fold enrichment (6-mer frequency, TF over GST control) in assay [4]; 1.37 fold enrichment (6-mer frequency, TF over GST control) in [5]; 1.41 fold enrichment (6-mer frequency, TF over GST control) in [6]. The binding signal in [7] was 1.37 fold enrichment (6-mer frequency, TF over GST control); in assay [8], 1.4 fold enrichment (6-mer frequency, TF over GST control); in assay [9], 1.51 fold enrichment (6-mer frequency, TF over GST control); in assay [10], 1.46 fold enrichment (6-mer frequency, TF over GST control); in [11], 1.3 fold enrichment (6-mer frequency, TF over GST control); in [12] it was 1.32 fold enrichment (6-mer frequency, TF over GST control). The binding signal is 1.44 fold enrichment (6-mer frequency, TF over GST control) in assay [13]; 1.32 fold enrichment (6-mer frequency, TF over GST control) in [14]; 1.52 fold enrichment (6-mer frequency, TF over GST control) in [15]; 1.27 fold enrichment (6-mer frequency, TF over GST control) in assay [16]; 1.45 fold enrichment (6-mer frequency, TF over GST control) in [17]; 1.33 fold enrichment (6-mer frequency, TF over GST control) in [18].
